Experimental data published in the supplement of paper PMC10849652.
Targets with a hit are over-represented here; the source holds about 8,800 in all. About 0.5% of all pairs of compound and target were hits.

compound: C1=CC=C(C=C1)[C@H](COC2=CC3=C(C=C2)NC(=O)N3)NC(=O)C4=CC=CN(C4=O)CC5=CC(=C(C=C5)F)F; test: log2 fold change, soluble protein after heating vs DMSO (PISA); higher = thermal stabilisation; K562 lysate, 10 uM; active = over 0.2 and 3.5 SD of the protein, either way, in both replicates (recomputed)
Summary of the method: (§1)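 Soluble protein was defined as the supernatant remaining after 21,000xg for 90 min, following pooling of heated aliquots and adjustment to 0.5% NP-40 at 4°C. Before that, crude K562 extract at 1 mg/mL protein in PBS pH 7.4 with 1 mM MgCl2 was treated with 10 μM compound for 30 min and heated for 3 min across 48°C-58°C. Quantification used TMTpro 16plex LC-MS/MS with channel sums equalised, and values are log-two fold changes in thermal stability relative to solvent controls from duplicates.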

Chain of UniProt Q96CQ1 (Q96CQ1 whole entry, looked up): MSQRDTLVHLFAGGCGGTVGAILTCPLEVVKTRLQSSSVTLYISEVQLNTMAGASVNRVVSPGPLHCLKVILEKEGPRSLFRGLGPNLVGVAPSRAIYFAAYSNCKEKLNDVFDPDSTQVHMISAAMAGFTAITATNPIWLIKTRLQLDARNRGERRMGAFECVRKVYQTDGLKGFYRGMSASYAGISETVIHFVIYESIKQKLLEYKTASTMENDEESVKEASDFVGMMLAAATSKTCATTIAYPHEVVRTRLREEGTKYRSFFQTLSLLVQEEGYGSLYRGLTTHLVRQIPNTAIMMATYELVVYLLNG
Chain of UniProt B2RUZ4 (B2RUZ4 whole entry, looked up): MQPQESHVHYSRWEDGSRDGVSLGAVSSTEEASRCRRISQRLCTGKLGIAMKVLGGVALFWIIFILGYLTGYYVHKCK
Chain of UniProt P12931 (P12931 whole entry, looked up): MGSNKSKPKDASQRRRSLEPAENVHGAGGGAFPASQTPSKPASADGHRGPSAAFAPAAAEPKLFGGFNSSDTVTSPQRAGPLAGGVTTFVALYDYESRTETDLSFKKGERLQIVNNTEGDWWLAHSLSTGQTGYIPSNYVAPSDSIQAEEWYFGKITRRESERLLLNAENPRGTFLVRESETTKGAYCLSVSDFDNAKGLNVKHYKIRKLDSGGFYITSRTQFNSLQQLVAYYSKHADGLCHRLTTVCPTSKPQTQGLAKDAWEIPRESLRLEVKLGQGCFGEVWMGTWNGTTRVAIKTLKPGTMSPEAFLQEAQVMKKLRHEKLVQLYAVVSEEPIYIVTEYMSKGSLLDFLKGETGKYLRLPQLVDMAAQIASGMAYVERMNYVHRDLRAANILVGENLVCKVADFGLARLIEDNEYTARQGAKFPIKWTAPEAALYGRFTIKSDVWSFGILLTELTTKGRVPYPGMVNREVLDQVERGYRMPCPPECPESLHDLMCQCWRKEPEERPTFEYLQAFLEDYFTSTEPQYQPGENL
Chain of UniProt O95793 (O95793 whole entry, looked up): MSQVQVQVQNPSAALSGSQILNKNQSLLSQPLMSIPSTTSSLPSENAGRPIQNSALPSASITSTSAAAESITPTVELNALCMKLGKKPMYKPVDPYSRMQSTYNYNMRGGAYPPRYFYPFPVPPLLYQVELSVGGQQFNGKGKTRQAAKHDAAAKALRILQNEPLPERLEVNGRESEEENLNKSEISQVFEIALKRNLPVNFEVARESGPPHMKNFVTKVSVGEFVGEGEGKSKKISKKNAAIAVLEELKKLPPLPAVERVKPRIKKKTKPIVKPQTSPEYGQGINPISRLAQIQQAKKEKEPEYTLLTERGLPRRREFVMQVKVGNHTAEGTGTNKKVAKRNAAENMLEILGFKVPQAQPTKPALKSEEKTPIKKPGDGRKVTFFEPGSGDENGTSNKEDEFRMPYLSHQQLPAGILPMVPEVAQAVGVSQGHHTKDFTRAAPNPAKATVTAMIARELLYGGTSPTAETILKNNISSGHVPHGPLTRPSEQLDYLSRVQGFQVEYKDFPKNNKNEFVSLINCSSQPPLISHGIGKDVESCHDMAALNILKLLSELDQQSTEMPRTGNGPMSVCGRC
Chain of UniProt Q15544 (Q15544 whole entry, looked up): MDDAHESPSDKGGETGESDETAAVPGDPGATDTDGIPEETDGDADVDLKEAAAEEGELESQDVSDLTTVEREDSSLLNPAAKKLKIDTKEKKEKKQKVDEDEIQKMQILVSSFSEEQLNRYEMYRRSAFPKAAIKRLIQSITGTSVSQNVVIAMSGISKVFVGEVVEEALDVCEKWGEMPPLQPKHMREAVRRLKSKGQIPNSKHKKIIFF
Chain of UniProt Q8N196 (Q8N196 whole entry, looked up): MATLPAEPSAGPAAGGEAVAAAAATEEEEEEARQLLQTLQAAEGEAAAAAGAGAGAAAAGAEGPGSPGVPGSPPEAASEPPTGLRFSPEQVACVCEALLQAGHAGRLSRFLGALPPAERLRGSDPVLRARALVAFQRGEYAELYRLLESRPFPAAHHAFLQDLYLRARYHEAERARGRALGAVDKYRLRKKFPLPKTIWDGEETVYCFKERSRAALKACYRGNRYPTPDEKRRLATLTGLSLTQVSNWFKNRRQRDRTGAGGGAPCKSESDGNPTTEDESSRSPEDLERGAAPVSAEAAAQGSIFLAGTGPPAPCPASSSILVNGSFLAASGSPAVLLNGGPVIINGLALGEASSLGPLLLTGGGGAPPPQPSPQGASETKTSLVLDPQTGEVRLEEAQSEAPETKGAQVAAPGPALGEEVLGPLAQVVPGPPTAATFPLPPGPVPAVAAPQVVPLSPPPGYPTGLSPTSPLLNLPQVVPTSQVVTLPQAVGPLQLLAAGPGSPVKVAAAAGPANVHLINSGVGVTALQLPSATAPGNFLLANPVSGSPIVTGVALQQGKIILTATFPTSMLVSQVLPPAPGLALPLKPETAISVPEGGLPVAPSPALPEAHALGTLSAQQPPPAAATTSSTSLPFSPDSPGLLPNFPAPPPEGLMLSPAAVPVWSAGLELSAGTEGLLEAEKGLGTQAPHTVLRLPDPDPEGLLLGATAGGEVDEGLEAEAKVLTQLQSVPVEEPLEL
Chain of UniProt Q96BI1 (Q96BI1 whole entry, looked up): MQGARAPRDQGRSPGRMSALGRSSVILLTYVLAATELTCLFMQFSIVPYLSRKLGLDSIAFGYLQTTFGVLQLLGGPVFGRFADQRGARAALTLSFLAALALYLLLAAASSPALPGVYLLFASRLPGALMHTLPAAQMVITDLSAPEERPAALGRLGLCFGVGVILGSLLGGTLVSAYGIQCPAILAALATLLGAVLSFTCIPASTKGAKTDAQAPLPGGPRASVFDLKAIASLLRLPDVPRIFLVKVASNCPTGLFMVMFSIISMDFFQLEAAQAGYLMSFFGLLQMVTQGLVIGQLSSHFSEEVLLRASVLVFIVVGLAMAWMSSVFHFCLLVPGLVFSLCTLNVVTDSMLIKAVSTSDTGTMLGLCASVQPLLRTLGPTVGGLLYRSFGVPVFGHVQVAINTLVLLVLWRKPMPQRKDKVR
Chain of UniProt Q9NP59 (Q9NP59 whole entry, looked up): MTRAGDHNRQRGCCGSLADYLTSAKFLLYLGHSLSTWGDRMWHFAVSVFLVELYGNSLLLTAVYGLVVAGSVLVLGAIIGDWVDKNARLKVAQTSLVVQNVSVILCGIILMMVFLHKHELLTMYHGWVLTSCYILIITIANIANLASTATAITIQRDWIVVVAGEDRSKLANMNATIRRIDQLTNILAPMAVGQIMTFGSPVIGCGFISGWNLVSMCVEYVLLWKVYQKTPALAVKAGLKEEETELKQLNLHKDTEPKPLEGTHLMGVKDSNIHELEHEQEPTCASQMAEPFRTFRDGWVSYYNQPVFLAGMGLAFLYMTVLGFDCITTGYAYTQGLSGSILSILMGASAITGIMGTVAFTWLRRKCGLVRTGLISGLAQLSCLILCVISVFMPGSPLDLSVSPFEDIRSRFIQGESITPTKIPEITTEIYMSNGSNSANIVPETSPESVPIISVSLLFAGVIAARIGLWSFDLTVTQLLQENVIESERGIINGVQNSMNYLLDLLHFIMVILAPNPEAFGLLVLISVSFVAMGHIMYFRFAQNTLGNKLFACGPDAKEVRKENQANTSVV
Chain of UniProt Q96BD0 (Q96BD0 whole entry, looked up): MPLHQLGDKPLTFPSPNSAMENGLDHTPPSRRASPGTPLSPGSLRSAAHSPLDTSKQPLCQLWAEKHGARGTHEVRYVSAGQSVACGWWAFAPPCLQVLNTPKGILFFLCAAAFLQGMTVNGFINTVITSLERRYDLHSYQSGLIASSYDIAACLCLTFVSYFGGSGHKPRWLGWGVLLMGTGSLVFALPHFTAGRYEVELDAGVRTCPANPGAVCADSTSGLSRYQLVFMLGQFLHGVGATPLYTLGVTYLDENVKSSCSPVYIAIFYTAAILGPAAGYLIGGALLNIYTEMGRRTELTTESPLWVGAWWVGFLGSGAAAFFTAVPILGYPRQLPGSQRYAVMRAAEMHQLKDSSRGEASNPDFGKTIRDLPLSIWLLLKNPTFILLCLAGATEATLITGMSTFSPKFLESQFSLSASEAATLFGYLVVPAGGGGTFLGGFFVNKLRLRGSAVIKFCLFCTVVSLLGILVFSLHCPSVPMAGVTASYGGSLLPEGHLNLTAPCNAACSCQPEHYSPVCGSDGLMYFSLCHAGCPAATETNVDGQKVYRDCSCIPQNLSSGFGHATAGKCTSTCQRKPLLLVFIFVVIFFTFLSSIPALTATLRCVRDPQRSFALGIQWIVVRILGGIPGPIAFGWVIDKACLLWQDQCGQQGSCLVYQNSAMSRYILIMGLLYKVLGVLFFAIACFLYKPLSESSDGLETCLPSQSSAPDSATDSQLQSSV
Chain of UniProt Q13487 (Q13487 whole entry, looked up): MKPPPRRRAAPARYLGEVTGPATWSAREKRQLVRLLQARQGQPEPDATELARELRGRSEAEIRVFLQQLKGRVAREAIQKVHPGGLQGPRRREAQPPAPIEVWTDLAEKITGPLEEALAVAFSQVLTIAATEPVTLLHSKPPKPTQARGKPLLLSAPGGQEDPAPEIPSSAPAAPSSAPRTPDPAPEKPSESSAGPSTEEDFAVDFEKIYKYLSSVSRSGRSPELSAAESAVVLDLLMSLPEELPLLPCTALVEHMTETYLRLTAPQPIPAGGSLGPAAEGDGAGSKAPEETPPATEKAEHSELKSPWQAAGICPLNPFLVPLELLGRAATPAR
Chain of UniProt O60225 (O60225 whole entry, looked up): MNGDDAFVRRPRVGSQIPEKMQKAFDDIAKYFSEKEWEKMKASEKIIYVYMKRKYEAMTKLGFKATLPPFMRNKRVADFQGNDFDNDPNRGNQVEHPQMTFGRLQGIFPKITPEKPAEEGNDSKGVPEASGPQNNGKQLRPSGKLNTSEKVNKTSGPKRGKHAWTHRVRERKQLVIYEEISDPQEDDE
Chain of UniProt O00161 (O00161 whole entry, looked up): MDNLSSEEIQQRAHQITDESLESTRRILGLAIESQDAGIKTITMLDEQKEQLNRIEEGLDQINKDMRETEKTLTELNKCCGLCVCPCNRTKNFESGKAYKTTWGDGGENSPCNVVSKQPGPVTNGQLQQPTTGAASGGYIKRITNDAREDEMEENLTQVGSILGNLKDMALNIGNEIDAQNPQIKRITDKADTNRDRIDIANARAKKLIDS

Target | log2 fold change
SNUPN (UniProt O95149) | -0.013 (inactive)
SZT2 (UniProt Q5T011) | -0.285 (inactive)
SLC30A6 isoform 2 (UniProt Q6NXT4) | 0.033 (inactive)
STAU1 isoform 3 (UniProt O95793) | 0.19 (inactive)
SPPL2A (UniProt Q8TCT8) | -0.148 (inactive)
SLC22A18 (UniProt Q96BI1) | 0.07 (inactive)
SRC isoform 2 (UniProt P12931) | -0.052 (inactive)
SLCO4A1 (UniProt Q96BD0) | 0.203 (inactive)
SNAPC2 (UniProt Q13487) | 0.107 (inactive)
STN1 (UniProt Q9H668) | -0.125 (inactive)
SSX5 isoform 2 (UniProt O60225) | 0.022 (inactive)
SIX5 (UniProt Q8N196) | -0.011 (inactive)
SMIM1 (UniProt B2RUZ4) | 0.053 (inactive)

compound: CC1=C(SC2=C1C(=N[C@H](C3=NN=C(N32)C)CC(=O)N)C4=CC=C(C=C4)Cl)C; test: as above
Summary of the method: as §1

Target | log2 fold change
SNUPN (UniProt O95149) | -0.018 (inactive)
SZT2 (UniProt Q5T011) | -0.066 (inactive)
SLC30A6 isoform 2 (UniProt Q6NXT4) | -0.046 (inactive)
STAU1 isoform 3 (UniProt O95793) | 0.043 (inactive)
SPPL2A (UniProt Q8TCT8) | 0.118 (inactive)
SLC22A18 (UniProt Q96BI1) | 0.048 (inactive)
SRC isoform 2 (UniProt P12931) | -0.412 (active)
SLCO4A1 (UniProt Q96BD0) | -0.372 (inactive)
SNAPC2 (UniProt Q13487) | 0.302 (inactive)
STN1 (UniProt Q9H668) | 0.073 (inactive)
SSX5 isoform 2 (UniProt O60225) | 0.03 (inactive)
SIX5 (UniProt Q8N196) | 0.034 (inactive)
SMIM1 (UniProt B2RUZ4) | -0.054 (inactive)

compound: CC1=C2C(=CC=C1)N=C(N(C2=O)C3=CC=CC=C3C)CN4C=NC5=C(N=CN=C54)N; test: as above
Summary of the method: as §1

Target | log2 fold change
SKP2 (UniProt Q13309) | -0.015 (inactive)
SNRPD2 (UniProt K7EJB5) | 0.024 (inactive)
SLC40A1 (UniProt Q9NP59) | 0.013 (inactive)
SNUPN (UniProt O95149) | 0.047 (inactive)
SLC30A6 isoform 2 (UniProt Q6NXT4) | 0.116 (inactive)
SPPL2A (UniProt Q8TCT8) | 0.087 (inactive)
TARDBP (UniProt K7EN94) | 0.319 (inactive)
SLC22A18 (UniProt Q96BI1) | -0.036 (inactive)
STAR (UniProt P49675) | 0.048 (inactive)
SLC35A3 isoform 2 (UniProt Q9Y2D2) | 0.008 (inactive)
STN1 (UniProt Q9H668) | -0.115 (inactive)
SSX5 isoform 2 (UniProt O60225) | -0.157 (inactive)
SNAP23 isoform 2 (UniProt O00161) | 0.045 (inactive)
SLC25A36 (UniProt Q96CQ1) | 0.013 (inactive)
SIN3B (UniProt O75182) | -0.129 (inactive)
TAF11 (UniProt Q15544) | 0 (inactive)

compound: Cc1sc2c(c1C)C(c1ccc(Cl)cc1)=N[C@@H](CC(=O)OC(C)(C)C)c1nnc(C)n1-2; test: as above
Summary of the method: as §1

Target | log2 fold change
SKP2 (UniProt Q13309) | -0.003 (inactive)
SNRPD2 (UniProt K7EJB5) | -0.047 (inactive)
SLC40A1 (UniProt Q9NP59) | -0.107 (inactive)
SZT2 (UniProt Q5T011) | -0.148 (inactive)
SMPD2 (UniProt O60906) | -0.244 (inactive)
SLC12A6 isoform 2 (UniProt Q9UHW9) | -0.179 (inactive)
STK17B (UniProt O94768) | -0.029 (inactive)
STK26 isoform 3 (UniProt Q9P289) | 0.166 (inactive)
SRC isoform 2 (UniProt P12931) | -0.105 (inactive)
STAR (UniProt P49675) | -0.077 (inactive)
SHB (UniProt Q15464) | 0.033 (inactive)
SNAPC2 (UniProt Q13487) | 0.101 (inactive)
STK38L (UniProt Q9Y2H1) | -0.031 (inactive)
SMARCA4 isoform 4 (UniProt P51532) | -0.007 (inactive)
SIX5 (UniProt Q8N196) | -0.037 (inactive)
SLC25A36 (UniProt Q96CQ1) | 0.035 (inactive)
TAF11 (UniProt Q15544) | -0.16 (inactive)

compound: c1ccc([C@@H]2C[C@H]2NC2CCNCC2)cc1; test: as above
Summary of the method: as §1

Target | log2 fold change
SKP2 (UniProt Q13309) | 0.001 (inactive)
SLC40A1 (UniProt Q9NP59) | -0.205 (inactive)
SNUPN (UniProt O95149) | -0.02 (inactive)
SZT2 (UniProt Q5T011) | 0.105 (inactive)
SMPD2 (UniProt O60906) | -0.05 (inactive)
STK17A (UniProt Q9UEE5) | 0.148 (inactive)
SLC30A6 isoform 2 (UniProt Q6NXT4) | -0.059 (inactive)
SHC1 (UniProt P29353) | 0.201 (inactive)
STAU1 isoform 3 (UniProt O95793) | 0.081 (inactive)
SPPL2A (UniProt Q8TCT8) | 0.098 (inactive)
SLC22A18 (UniProt Q96BI1) | -0.088 (inactive)
SRC isoform 2 (UniProt P12931) | 0.017 (inactive)
STAR (UniProt P49675) | -0.028 (inactive)
SHB (UniProt Q15464) | 0.086 (inactive)
SLCO4A1 (UniProt Q96BD0) | -0.013 (inactive)
SNAPC2 (UniProt Q13487) | 0.004 (inactive)
SLC35A3 isoform 2 (UniProt Q9Y2D2) | -0.57 (inactive)
STN1 (UniProt Q9H668) | -0.049 (inactive)
SSX5 isoform 2 (UniProt O60225) | -0.253 (inactive)
SMARCA4 isoform 4 (UniProt P51532) | 0.131 (inactive)
SIX5 (UniProt Q8N196) | 0.209 (inactive)
SMIM1 (UniProt B2RUZ4) | -0.028 (inactive)
SNAP23 isoform 2 (UniProt O00161) | -0.038 (inactive)
SLC25A36 (UniProt Q96CQ1) | 0 (inactive)
SIN3B (UniProt O75182) | 0.052 (inactive)
SLC41A1 (UniProt Q8IVJ1) | -0.016 (inactive)
TAF11 (UniProt Q15544) | -0.073 (inactive)
